Laboratory results from ChEMBL document CHEMBL3988442, “University of Dundee, Small-Polar-MMV Screening Library” (2021).
For some of these results: Potency and affinity values are given separately.

Tests used:
Parameters in all cases: scale not given: direction of the effect not stated beside the values
[1] = target: Protein translocase subunit SecA (Escherichia coli (strain K12)) (UniProt P10408); experiment: Assay to Identify E. coli SecA ATPase Inhibitors; assay type: functional; conditions: 30 µM
[2] = target: T1, Ubiquitin-activating enzyme e1, putative (Leishmania donovani (strain BPK282A1)) (UniProt E9BSI1); experiment: Leishmania donovani Ubiquitin Activating Enzyme (LdE1); assay type: functional; conditions: 30 µM
T1 sequence (whole entry): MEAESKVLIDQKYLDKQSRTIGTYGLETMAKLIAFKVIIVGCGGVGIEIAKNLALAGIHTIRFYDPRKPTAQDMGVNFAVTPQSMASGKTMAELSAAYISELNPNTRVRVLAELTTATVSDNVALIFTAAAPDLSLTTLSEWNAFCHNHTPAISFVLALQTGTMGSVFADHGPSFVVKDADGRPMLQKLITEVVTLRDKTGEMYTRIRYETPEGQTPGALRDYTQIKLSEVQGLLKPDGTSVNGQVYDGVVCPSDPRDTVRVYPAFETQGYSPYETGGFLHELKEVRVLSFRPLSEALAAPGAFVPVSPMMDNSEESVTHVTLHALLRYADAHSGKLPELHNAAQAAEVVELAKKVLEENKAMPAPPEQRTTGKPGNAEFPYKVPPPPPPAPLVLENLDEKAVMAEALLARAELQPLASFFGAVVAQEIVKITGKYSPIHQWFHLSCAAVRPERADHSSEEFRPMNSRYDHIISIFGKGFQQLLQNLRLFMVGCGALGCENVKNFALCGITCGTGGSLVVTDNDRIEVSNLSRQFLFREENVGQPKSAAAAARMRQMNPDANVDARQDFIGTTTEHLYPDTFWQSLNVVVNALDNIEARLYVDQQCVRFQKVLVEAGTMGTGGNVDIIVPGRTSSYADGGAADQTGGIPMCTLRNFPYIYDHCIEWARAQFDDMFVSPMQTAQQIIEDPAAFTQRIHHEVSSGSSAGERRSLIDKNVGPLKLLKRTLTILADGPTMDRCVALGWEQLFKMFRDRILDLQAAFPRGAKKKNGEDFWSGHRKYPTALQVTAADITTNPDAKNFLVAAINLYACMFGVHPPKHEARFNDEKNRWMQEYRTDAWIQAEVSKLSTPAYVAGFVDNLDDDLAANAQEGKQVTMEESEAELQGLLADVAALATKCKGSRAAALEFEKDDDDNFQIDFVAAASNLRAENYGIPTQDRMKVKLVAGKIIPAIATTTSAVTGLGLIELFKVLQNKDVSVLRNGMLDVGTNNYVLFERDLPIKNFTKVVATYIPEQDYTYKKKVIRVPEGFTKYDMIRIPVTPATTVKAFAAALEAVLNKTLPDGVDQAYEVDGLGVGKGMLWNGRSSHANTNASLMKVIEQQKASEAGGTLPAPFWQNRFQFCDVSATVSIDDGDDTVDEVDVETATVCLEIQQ

[3] = target: AMP-activated protein kinase, AMPK (Homo sapiens) (UniProt P54646+O43741+P54619+Q9UGJ0+Q9Y478+Q13131+Q9UGI9); experiment: AMP-dependent Kinase enzyme assay. An in vitro enzyme assay that detects ADP turnover that is directly proportional to AMPK activity. This uses naive AMPK that is activated during the assay with MK-8722; assay type: functional; conditions: 30 µM
[4] = target: Sialic acid-binding Ig-like lectin 9 (Homo sapiens) (UniProt Q9Y336); experiment: Hs-Siglec9 ALPHAscreen SOP 20170721; conditions: 10 µM
Trypanosoma cruzi = experiment: Trypanosoma cruzi phosphomannomutase and mannose-1-phosphate guanylyltransferase assay; assay type: functional; conditions: 10 µM
[5] = target: T2, Arginase-2, mitochondrial (Homo sapiens) (UniProt P78540); experiment: in vitro enzyme assay to detect the production of urea directly proportional to the activity of Arginase II; assay type: functional; conditions: 33.3 µM; also: in the data most compounds retested in dose-response had high values
T2 sequence (whole entry): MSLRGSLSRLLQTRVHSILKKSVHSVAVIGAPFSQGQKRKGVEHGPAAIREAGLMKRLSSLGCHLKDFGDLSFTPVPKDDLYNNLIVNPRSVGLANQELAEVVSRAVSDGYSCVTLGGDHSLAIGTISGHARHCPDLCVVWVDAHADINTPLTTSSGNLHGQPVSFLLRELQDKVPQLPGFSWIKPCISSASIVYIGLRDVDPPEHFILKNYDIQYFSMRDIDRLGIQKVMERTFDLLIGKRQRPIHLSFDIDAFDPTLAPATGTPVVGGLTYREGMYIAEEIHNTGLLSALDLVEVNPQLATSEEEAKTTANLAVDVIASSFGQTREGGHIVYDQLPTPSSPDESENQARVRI

[6] = target: T3, Proteasome subunit beta (Trypanosoma cruzi) (UniProt O96673); experiment: Trypanosoma cruzi proteasome chymotrypsin-like activity (TcProtChymo) assay.; also: in the data most compounds retested in dose-response had high values; assay type: functional; conditions: 9.37 µM
T3 sequence (whole entry): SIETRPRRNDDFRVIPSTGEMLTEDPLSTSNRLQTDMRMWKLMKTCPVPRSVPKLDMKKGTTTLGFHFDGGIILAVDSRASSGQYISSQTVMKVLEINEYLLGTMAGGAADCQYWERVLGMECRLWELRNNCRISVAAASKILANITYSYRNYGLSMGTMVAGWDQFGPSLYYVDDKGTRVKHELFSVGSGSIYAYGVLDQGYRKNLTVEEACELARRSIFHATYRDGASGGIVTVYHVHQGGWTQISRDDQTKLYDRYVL

Homo sapiens = species on record: Homo sapiens; experiment: To identify inhibition of the IFN signalling (Jak-Stat) pathway via expression of an eGFP reporter gene under the control of an IFN-stimulated response element (ISRE) containing MxA promoter.; assay type: functional; conditions: 30 µM
[7] = target: T4, Tyrosyl-tRNA synthetase, putative (Trypanosoma cruzi (strain CL Brener)) (UniProt Q4DSP6); experiment: Trypanosoma cruzi tyrosyl tRNA synthetase (TcYRS) _High Tyrosine SOP; assay type: functional; conditions: 30 µM; also: in the data most compounds retested in dose-response had high values
T4 sequence (whole entry): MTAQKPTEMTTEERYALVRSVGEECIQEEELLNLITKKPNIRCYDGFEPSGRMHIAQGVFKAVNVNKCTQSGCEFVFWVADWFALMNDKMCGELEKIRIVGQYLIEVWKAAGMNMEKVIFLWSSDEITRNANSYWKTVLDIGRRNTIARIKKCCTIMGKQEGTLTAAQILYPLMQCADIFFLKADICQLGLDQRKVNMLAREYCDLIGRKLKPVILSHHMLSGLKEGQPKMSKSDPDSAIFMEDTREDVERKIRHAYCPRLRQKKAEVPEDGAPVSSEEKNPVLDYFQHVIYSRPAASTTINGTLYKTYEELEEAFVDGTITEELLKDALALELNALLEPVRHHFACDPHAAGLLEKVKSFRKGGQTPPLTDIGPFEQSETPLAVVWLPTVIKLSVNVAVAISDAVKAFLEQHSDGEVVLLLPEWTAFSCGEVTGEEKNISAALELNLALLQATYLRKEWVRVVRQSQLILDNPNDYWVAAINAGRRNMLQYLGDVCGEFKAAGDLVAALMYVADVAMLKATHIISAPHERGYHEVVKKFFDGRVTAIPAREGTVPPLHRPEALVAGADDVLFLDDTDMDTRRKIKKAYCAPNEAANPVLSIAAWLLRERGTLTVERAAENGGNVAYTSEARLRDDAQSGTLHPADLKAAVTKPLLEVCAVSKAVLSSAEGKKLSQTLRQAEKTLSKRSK

[8] = target: T4, Tyrosyl-tRNA synthetase, putative (Trypanosoma cruzi (strain CL Brener)); experiment: Trypanosoma cruzi tyrosyl tRNA synthetase (TcYRS) SOP; assay type: functional; conditions: 30 µM
[9] = target: Chromo domain-containing protein 1 (Saccharomyces cerevisiae (strain ATCC 204508 / S288c) (Baker's yeast)) (UniProt P32657); experiment: ScCHD-1 Enzyme Inhibition Assay; assay type: functional; conditions: 30 µM; also: in the data most compounds retested in dose-response had high values
Sequence of Chromo domain-containing protein 1 (Saccharomyces cerevisiae (strain ATCC 204508 / S288c) (Baker's yeast)) (P32657 whole entry, the tested form may be a part): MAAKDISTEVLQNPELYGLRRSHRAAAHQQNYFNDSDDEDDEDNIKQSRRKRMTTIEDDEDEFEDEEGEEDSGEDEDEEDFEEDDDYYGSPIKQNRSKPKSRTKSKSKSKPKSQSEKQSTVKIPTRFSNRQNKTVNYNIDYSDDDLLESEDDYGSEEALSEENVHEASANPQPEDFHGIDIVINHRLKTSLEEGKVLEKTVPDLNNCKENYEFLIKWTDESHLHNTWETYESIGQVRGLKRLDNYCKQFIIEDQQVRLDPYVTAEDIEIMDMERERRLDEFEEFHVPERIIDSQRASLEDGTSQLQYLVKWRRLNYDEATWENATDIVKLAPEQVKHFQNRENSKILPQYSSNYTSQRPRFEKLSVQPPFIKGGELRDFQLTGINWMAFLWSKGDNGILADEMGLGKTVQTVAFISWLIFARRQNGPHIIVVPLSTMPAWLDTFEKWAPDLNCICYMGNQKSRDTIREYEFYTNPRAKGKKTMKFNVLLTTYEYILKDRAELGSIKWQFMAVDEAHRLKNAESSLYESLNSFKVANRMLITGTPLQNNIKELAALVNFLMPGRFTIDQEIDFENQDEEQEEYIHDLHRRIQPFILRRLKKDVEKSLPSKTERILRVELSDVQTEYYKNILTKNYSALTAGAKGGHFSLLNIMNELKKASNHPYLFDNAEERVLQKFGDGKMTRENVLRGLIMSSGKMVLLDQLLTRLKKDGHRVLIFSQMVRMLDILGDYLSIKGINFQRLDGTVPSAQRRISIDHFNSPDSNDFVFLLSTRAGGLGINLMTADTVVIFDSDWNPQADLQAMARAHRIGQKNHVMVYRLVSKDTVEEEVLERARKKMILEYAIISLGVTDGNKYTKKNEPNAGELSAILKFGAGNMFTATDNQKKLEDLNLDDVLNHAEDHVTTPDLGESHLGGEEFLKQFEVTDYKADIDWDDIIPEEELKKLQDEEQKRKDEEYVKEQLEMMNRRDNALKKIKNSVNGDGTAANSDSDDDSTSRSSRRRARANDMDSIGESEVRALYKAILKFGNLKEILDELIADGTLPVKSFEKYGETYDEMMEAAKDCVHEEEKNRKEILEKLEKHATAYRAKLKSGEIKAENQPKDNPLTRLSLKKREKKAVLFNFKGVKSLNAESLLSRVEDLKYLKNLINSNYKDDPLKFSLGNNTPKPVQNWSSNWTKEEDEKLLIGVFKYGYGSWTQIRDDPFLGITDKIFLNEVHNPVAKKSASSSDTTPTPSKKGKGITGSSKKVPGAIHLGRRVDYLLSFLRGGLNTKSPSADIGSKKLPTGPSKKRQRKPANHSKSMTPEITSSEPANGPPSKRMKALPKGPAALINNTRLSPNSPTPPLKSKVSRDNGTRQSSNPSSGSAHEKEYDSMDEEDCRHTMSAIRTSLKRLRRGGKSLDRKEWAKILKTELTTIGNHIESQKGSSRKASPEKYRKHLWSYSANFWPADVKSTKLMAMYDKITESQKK

Sequence of Protein translocase subunit SecA (Escherichia coli (strain K12)) (P10408 whole entry): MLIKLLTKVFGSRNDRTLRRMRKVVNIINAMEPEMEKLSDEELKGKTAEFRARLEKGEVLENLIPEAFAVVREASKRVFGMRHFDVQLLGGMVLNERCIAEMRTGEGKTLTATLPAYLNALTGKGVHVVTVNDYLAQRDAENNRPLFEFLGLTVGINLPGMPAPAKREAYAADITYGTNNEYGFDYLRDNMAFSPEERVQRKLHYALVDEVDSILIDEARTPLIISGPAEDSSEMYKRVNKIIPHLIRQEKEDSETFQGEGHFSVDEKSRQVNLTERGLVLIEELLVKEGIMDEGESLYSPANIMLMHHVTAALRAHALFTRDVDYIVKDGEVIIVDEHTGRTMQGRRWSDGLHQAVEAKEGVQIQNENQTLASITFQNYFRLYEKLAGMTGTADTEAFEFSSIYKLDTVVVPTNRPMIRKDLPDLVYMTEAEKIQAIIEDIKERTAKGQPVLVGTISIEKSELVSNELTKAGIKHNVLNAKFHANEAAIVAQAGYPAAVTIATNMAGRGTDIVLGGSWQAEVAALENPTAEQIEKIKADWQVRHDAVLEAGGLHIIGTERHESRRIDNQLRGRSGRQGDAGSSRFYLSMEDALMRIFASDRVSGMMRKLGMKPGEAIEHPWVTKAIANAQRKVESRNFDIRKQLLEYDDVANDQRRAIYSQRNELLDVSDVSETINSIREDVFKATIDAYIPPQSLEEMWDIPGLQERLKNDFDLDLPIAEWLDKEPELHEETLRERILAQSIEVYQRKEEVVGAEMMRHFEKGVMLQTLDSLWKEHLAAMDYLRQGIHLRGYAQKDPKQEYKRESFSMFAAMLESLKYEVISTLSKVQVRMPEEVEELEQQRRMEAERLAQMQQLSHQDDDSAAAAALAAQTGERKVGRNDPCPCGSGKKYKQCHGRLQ
Sequence of Sialic acid-binding Ig-like lectin 9 (Homo sapiens) (Q9Y336 whole entry): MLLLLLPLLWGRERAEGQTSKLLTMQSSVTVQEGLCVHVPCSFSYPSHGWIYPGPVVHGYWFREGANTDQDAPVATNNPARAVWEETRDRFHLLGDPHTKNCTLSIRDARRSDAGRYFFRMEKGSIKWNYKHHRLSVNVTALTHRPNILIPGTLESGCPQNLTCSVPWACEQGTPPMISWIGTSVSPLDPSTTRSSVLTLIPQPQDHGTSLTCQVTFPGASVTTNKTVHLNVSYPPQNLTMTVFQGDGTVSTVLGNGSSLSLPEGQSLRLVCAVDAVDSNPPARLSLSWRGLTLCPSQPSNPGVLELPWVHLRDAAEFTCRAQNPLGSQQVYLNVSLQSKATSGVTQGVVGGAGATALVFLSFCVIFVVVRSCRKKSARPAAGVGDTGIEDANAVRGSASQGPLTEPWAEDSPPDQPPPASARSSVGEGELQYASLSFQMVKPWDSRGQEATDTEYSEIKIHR

SMILES	Percent Effect [1] [%]	Percent Effect [2] [%]	Percent Effect [3] [%]	Percent Effect [4] [%]	Percent Effect (Trypanosoma cruzi) [%]	Percent Effect [5] [%]	Percent Effect [6] [%]	Percent Effect (Homo sapiens) [%]	Percent Effect [7] [%]	Percent Effect [8] [%]	Percent Effect [9] [%]
COc1cc(C)nc(N2CCN(C(=O)CCc3nccs3)CC2)n1	-6.4	0	2.65	3.42	-5.6	-3.33	14.5	30.1	-2.65	2.44	-4.19
c1ccc(OC[C@]23COC[C@H]2CN(c2ncccn2)C3)nc1	0.189	8	1.07	5.7	6.37	-59.3	12.7	-4.34	3.12	17.5	-8.1
N#Cc1ccc(CN2CCC(c3ccnn3CCO)CC2)cc1	-4.87	10.5	-3.54	2.96	0.654	-1.8	-4.48	3.68	7.39	23.5	-1.9
c1nc2n(n1)CC(NCc1nc(-c3ccsc3)no1)CC2 (stereo unspecified)	-3.43	0	-5.33	-3.06	-1.02	-0.554	-5.92	4.74	2.97	6.1	7.25
c1cn(Cc2nnc(C3CCN(c4nccs4)CC3)n2C2CC2)cn1	-3.22	16	0.541	19.9	4.77	13	9.59	7.24	7.1	8.64	90.7
Cc1ccc(C(=O)N2CCN(CC(O)c3ccc(F)cc3)CC2)s1 (stereo unspecified)	-2.93	7.89	6.49	18.1	-0.564	0.766	4.34	13.7	5.39	9.76	-0.68
Cc1nc(CN(C)C2CCN(Cc3ccno3)C2)no1 (stereo unspecified)	-3.58	18.2	-53.5	-23.7	5.19	-7.79	29.4	4.64	3.81	18.8	3.1
Cc1ccc(N2CCCC(NCC(=O)Nc3cc(C)no3)C2)nn1 (stereo unspecified)	-1.36	13.9	-2.91	-5.54	-3.59	0.215	13	17.8	1.04	7.59	-23.2
O=C(CCN1CCCC1C1CCCCC1)N1CCc2sccc2C1 (stereo unspecified)	-3.42	-48.6	11.2	-0.447	5.75	-5.21	-0.18	-25.7	14.3	11.1	10.3
CCn1c(Cn2cncn2)nnc1C1CCN(Cc2ccncc2)CC1	-5.1	5.41	-3.24	1.13	-0.489	2.73	4.72	-4.54	9.68	21	-2.94
CCc1nccn1C1CCCN(C(=O)CCCNc2ncccn2)C1 (stereo unspecified)	-4.28	3.8	4.55	1.92	-2.77	2.8	6	9.01	4.17	10.1	-14.2
